Assay results as given in PubChem BioAssay AID1159580 (chemical genetic matrix, 2015).
Several values for one entry are separate records, joined by “and”; a condition that tells them apart may be missing. Equal entries are not always repeated. Screen size: about 5,500 compounds; about 2,000 (36%) were called active. Not shown: some 18% with an inconclusive outcome. Rule as the data show it: active = normalized growth mostly below about 0.91 (no sharp cut-off); inconclusive = no clear call, values can overlap the other calls; inactive = mostly above about 0.92. The list shows a part of the results.

Experiment: chemical genetic growth profiling, strain panel (AID 1159580);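 also: tested at 20 µM; growth read once vehicle control cultures reached saturation at 30 °C; 1 = growth at the plate median or of vehicle wells; lower values mean less growth of the strain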
Conditions: S. cerevisiae deletion strains, growth OD

Measured: normalized growth

O=C(CCCN1CC=C(n2c(=O)[nH]c3ccccc32)CC1)c1ccc(F)cc1
inactive: locus YAL013W, strain DEP1, stronger effect = lower value 0.99 | locus YAL021C, strain ccr4, stronger effect = lower value 0.958 | locus YAL026C, strain drs2, stronger effect = lower value 0.992 | locus YAL030W, strain snc1, stronger effect = lower value 0.988 | locus YBL061C, strain skt5, stronger effect = lower value 0.989 | locus YBR009C, strain hhf1, stronger effect = lower value 0.979 | locus YBR021W, strain FUR4, stronger effect = lower value 0.953 | locus YBR023C, strain chs3, stronger effect = lower value 0.983 | locus YBR171W, strain sec66, stronger effect = lower value 0.963 | locus YBR229C, strain ROT2, stronger effect = lower value 0.949 | locus YBR231C, strain swc5, stronger effect = lower value 0.953 | locus YBR279W, strain paf1, stronger effect = lower value 0.972 | locus YCL011C, strain gbp2, stronger effect = lower value 0.975 | locus YCL016C, strain dcc1, stronger effect = lower value 1 | locus YCL029C, strain bik1, stronger effect = lower value 0.973 | locus YCL069W, strain vba3, stronger effect = lower value 0.992 | locus YCR088W, strain abp1, stronger effect = lower value 1 | locus YDL005C, strain med2, stronger effect = lower value 0.973 | locus YDL035C, strain GPR1, stronger effect = lower value 0.972 | locus YDL040C, strain nat1, stronger effect = lower value 0.992 | locus YDL074C, strain BRE1, stronger effect = lower value 0.984 | locus YDL101C, strain DUN1, stronger effect = lower value 0.976 | locus YDL134C, strain PPH21, stronger effect = lower value 0.983 | locus YDL185W, strain tfp1, stronger effect = lower value 0.991 | locus YDL192W, strain arf1, stronger effect = lower value 0.983 | locus YDR001C, strain nth1, stronger effect = lower value 0.974 | locus YDR069C, strain doa4, stronger effect = lower value 0.952 | locus YDR101C, strain arx1, stronger effect = lower value 0.983 | locus YDR137W, strain rgp1, stronger effect = lower value 0.993 | locus YDR150W, strain NUM1, stronger effect = lower value 0.968 | locus YDR159W, strain sac3, stronger effect = lower value 0.989 | locus YDR162C, strain NBP2, stronger effect = lower value 0.978 | locus YDR195W, strain ref2 0.936 | locus YDR297W, strain sur2, stronger effect = lower value 0.984 | locus YDR318W, strain mcm21, stronger effect = lower value 0.991 | locus YDR334W, strain swr1, stronger effect = lower value 0.976 | locus YDR335W, strain msn5, stronger effect = lower value 0.979 | locus YDR388W, stronger effect = lower value 0.986 | locus YDR392W, strain spt3, stronger effect = lower value 0.994 | locus YDR502C, strain sam2, stronger effect = lower value 0.968 | locus YEL003W, strain gim4, stronger effect = lower value 0.99 | locus YEL037C, strain rad23, stronger effect = lower value 1 | locus YEL061C, strain CIN8 (second series), stronger effect = lower value 0.981 | locus YEL061C, strain CIN8, stronger effect = lower value 0.985 | locus YER015W, strain faa2, stronger effect = lower value 0.969 | locus YER016W, strain bim1, stronger effect = lower value 1.01 | locus YER110C, stronger effect = lower value 0.957 | locus YER111C, strain swi4, stronger effect = lower value 0.975 | locus YER155C, strain BEM2 (second series), stronger effect = lower value 0.929 | locus YER155C, strain BEM2, stronger effect = lower value 0.996 | locus YER167W, strain BCK2, stronger effect = lower value 0.982 | locus YFR010W, strain ubp6, stronger effect = lower value 0.993 | locus YGL078C, strain dbp3, stronger effect = lower value 0.976 | locus YGL086W, strain mad1, stronger effect = lower value 0.976 | locus YGL167C, strain pmr1, stronger effect = lower value 0.979 | locus YGL173C, strain kem1, stronger effect = lower value 1 | locus YGL227W, strain vid30, stronger effect = lower value 0.953 | locus YGL240W, strain doc1, stronger effect = lower value 0.953 | locus YGL248W, strain PDE1, stronger effect = lower value 0.982 | locus YGL253W, strain hxk2, stronger effect = lower value 0.981 | locus YGR078C, strain PAC10, stronger effect = lower value 0.985 | locus YGR135W, strain pre9, stronger effect = lower value 0.968 | locus YGR229C, strain SMI1, stronger effect = lower value 0.992 | locus YGR252W, strain gcn5, stronger effect = lower value 0.906 | locus YHR013C, strain ard1, stronger effect = lower value 1.01 | locus YHR027C, strain rpn1, stronger effect = lower value 0.977 | locus YHR030C, strain SLT2, stronger effect = lower value 0.991 and 0.98 | locus YHR079C, strain IRE1 (second series), stronger effect = lower value 0.989 | locus YHR079C, strain IRE1, stronger effect = lower value 0.971 | locus YHR094C, strain hxt1, stronger effect = lower value 0.994 | locus YHR129C, strain ARP1, stronger effect = lower value 0.994 | locus YHR142W, strain chs7, stronger effect = lower value 0.983 | locus YHR200W, strain rpn10, stronger effect = lower value 0.99 | locus YIL066C, strain RNR3, stronger effect = lower value 0.971 | locus YIL073C, strain SPO22, stronger effect = lower value 1.02 | locus YIL125W, strain kgd1, stronger effect = lower value 0.99 | locus YIR030C, strain dcg1, stronger effect = lower value 0.972 | locus YJL092W, strain hpr5, stronger effect = lower value 0.984 | locus YJL095W, strain BCK1 (second series), stronger effect = lower value 0.996 | locus YJL095W, strain BCK1, stronger effect = lower value 1.03 and 0.998 | locus YJL115W, strain asf1, stronger effect = lower value 0.975 | locus YJL129C, strain trk1, stronger effect = lower value 0.939 | locus YJL134W, strain LCB3, stronger effect = lower value 0.979 | locus YJL154C, strain vps35, stronger effect = lower value 0.994 | locus YJL164C, strain tpk1, stronger effect = lower value 0.994 | locus YJL166W, strain qcr8, stronger effect = lower value 0.971 | locus YJL168C, strain set2, stronger effect = lower value 0.999 | locus YJL187C, strain SWE1 (second series), stronger effect = lower value 0.978 | locus YJL187C, strain SWE1, stronger effect = lower value 0.988 | locus YJR043C, strain POL32, stronger effect = lower value 0.995 | locus YJR066W, strain TOR1, stronger effect = lower value 0.93
